This note sets out measurements from the supplement of paper PMC9588786.

Values joined by “and” are separate entries in the source; they are usually repeats but may differ in a detail not shown here. Equal entries are not always repeated. ± gives the standard deviation of the averaged measurements.
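Also: viability read as CCK-8 absorbance at 450 nm in cells co-exposed to the GPX4 inhibitor RSL3, relative to a 0.01% DMSO vehicle control.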

For the test, the system named is HT-1080. Description: relative cell viability with RSL3 co-treatment (fraction of control); higher = stronger protection from RSL3-induced ferroptosis (higher viability). Conditions: 10 µM.
As to `COc1ccc(-c2ccc3c(N4CCOC[C@@H]4C)nc(N4CCOC[C@@H]4C)nc3n2)cc1CO`, the relative cell viability stood at 0.893 ± 0.13.
As for `CCOC(=O)c1cnc2ccc(-c3cncc(NS(=O)(=O)c4ccccc4)c3)cn12`, the relative cell viability was determined as 0.717 ± 0.09.
The value for `O=C(NCc1ccccc1)c1csc(Nc2ccncn2)n1` [Thiazovivin] was 0.557 ± 0.24; that for `Cc1cnc(-c2cnc(NCCNc3ccc(C#N)cn3)nc2-c2ccc(Cl)cc2Cl)[nH]1` was 0.55 and 0.457; that for `C#Cc1cccc(Nc2ncnc3cc4c(cc23)OCCOCCOCCO4)c1` [Icotinib] was 0.64 ± 0.075.
The value for `CCOc1cc(N2CCC(O)CC2)ccc1Nc1ncc2c(n1)N(C)c1ccccc1C(=O)N2C` was 0.793 ± 0.015.
The value for `CCS(=O)(=O)c1cccc(-c2cc(C(=O)NC3CCN(C)CC3)c(C)c3[nH]c4ncc(C)cc4c23)c1` was 0.397 ± 0.046; that for `COc1cccc(-n2c(=O)[nH]c3cc(Cl)n(-c4ccc(-c5cccc(OC)c5O)cc4)c3c2=O)c1` was 0.807 ± 0.081.
Regarding `COc1cc2ncnc(Nc3ccc(Cl)cc3F)c2cc1OC`, the relative cell viability was found to be 0.757 ± 0.14.
The value for `CO[C@H]1C[C@@H]2CC[C@@H](C)[C@@](O)(O2)C(=O)C(=O)N2CCCC[C@H]2C(=O)O[C@H]([C@H](C)C[C@@H]2CC[C@H](n3cnnn3)[C@H](OC)C2)CC(=O)[C@H](C)/C=C(\C)[C@@H](O)[C@@H](OC)C(=O)[C@H](C)C[C@H](C)/C=C/C=C/C=C/1C` [Zotarolimus(ABT-578)] was 0.607 ± 0.16.
For the compound `CCOc1cc2ncc(C#N)c(Nc3ccc(F)c(Cl)c3)c2cc1NC(=O)/C=C/CN(C)C` [Pelitinib (EKB-569)], the relative cell viability came to 0.247 ± 0.081.
As for `O=C1Nc2ccc(I)cc2/C1=C/c1cc(Br)c(O)c(Br)c1`, the relative cell viability was found to be 0.573 ± 0.2.
The value for `CNC(=O)c1ccc(C)c(-n2c(C)cc(OCc3ccc(F)cc3F)c(Br)c2=O)c1` was 0.747 ± 0.067.
The value for `Cc1ccc(C(=O)Nc2cccc(C(F)(F)F)c2)cc1Nc1nc(-c2cccnc2)nc2c1cnn2C` was 0.473 ± 0.23; that for `Cc1cc(NC(=O)c2cccc(NC(=O)/C=C/CN(C)C)c2)ccc1Nc1nccc(-c2cccnc2)n1` was 0.407 ± 0.086.
The value for `Nc1cc(C(F)(F)F)c(-c2cc(N3CCOCC3)nc(N3CCOCC3)n2)cn1` [Buparlisib (BKM120, NVP-BKM120)] was 0.643 ± 0.031.
Take `c1cc(-c2cnn3cc(-c4ccc(OCCN5CCCCC5)cc4)cnc23)ccn1` [Dorsomorphin 2HCl]: the relative cell viability came to 0.463 ± 0.18.
The same measure for `O=C(O)c1ccc(N2C(=O)/C(=C\c3ccc(-c4ccc([N+](=O)[O-])cc4)o3)C=C2c2ccccc2)cc1`: 1.24 ± 0.092; for `O=c1sn(-c2cccc3ccccc23)c(=O)n1Cc1ccccc1` [Tideglusib]: 0.74 ± 0.035; for `CCc1cccc(CC)c1NC(=O)N1Cc2[nH]nc(NC(=O)c3ccc(N4CCN(C)CC4)cc3)c2C1`: 0.53 ± 0.087.
The same measure for `Cc1cc(Nc2nc(N[C@@H](C)c3ncc(F)cn3)ncc2Cl)[nH]n1`: 0.597 ± 0.12.
On to `C#Cc1cccc(Nc2ncnc3cc(OC)c(OCCCCCCC(=O)NO)cc23)c1`, for which the relative cell viability was found to be 0.793 ± 0.046.
The same measure for `CCN1/C(=C/C(C)=O)Sc2ccc(OC)cc21`: 0.76 ± 0.1; for `COc1cc(N2CCC(N(C)C)CC2)ccc1Nc1ncc(Cl)c(Nc2ccccc2P(C)(C)=O)n1`: 0.36 ± 0.082; for `Cn1cnc(N)c2ncnc1-2` [3-Methyladenine (3-MA)]: 0.76 ± 0.078.
In the case of `CNC(=O)c1cc(Oc2ccc3nc(N[C@@H]4CCCC[C@H]4O)sc3c2)ccn1`, the relative cell viability amounted to 0.767 ± 0.05.
The same measure for `N#CCNC(=O)c1ccc(-c2ccnc(Nc3ccc(N4CCOCC4)cc3)n2)cc1` [Momelotinib (CYT387)]: 0.4 ± 0.075.
The same measure for `COc1cc2ncnc(Oc3ccc(CC(=O)Nc4cnn(C(C)C)c4)cc3)c2cc1OC`: 0.643 ± 0.33; for `Cc1cc(Nc2cc(N3CCN(C)CC3)nc(Sc3ccc(NC(=O)C4CC4)cc3)n2)n[nH]1` [Tozasertib (VX-680, MK-0457)]: 0.71 ± 0.01.
The value for `CN1CCN(c2nc(C3=C(c4c[nH]c5ccccc45)C(=O)NC3=O)c3ccccc3n2)CC1` [Sotrastaurin] was 0.903 ± 0.042; that for `CCc1cnn2c(NCc3ccc[n+]([O-])c3)cc(N3CCCC[C@H]3CCO)nc12` was 0.61 ± 0.1.
For the compound `C[C@@H]1COCCN1c1cc(C2([S@](C)(=N)=O)CC2)nc(-c2cc[nH]c3nccc2-3)n1`, the relative cell viability is 0.777 ± 0.06.
The value for `Cc1[nH]c(/C=C2\C(=O)Nc3ccc(S(=O)(=O)Cc4c(Cl)cccc4Cl)cc32)c(C)c1C(=O)N1CCC[C@@H]1CN1CCCC1` was 0.19 ± 0.046.
The same measure for `CCCCCCCCCCCCCCCCOP(=O)([O-])OCC[N+](C)(C)C` [Miltefosine]: 0.6 ± 0.13; for `O=c1[nH]nc(Sc2ncc([N+](=O)[O-])s2)n1-c1ccc2c(c1)OCCO2`: 0.533 ± 0.045.
The same measure for `Nc1ncnc2c1c(-c1cnc3[nH]ccc3c1)nn2C1CCCC1`: 0.397 ± 0.092; for `O=c1c(-c2ccc(O)cc2)coc2cc(O)cc(O)c12` [Genistein]: 0.76 ± 0.07; for `O=C(NC1CCNCC1)c1n[nH]cc1NC(=O)c1c(Cl)cccc1Cl`: 0.56 ± 0.18.
